Here are results for 44 molecules from PubChem BioAssay (EPA / NIEHS).

Inconclusive results are not listed. Calls of active or inactive are those of the source. How the source made its calls: active means hit-call score of the fitted dose curve at least 0.9, where 1 is the maximum; inconclusive means response in the unintended direction; inactive means score below 0.9. Peptide text beside a SMILES is read from it.

Assay [1] deals with human Peroxisome Proliferator-activated Receptor alpha (PPARa), PPARA (gene 5465) (UniProt Q07869). Put plainly: ATG_PPARa_TRANS: Attagene TRANS-FACTORIAL HepG2 Assay for human Peroxisome Proliferator-activated Receptor alpha (PPARa) (AID 2283001).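 On AC50: potency for gain of reporter signal over DMSO so agonist or activator.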 Put shortly:
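HepG2, transient MRTU transfection, 24 h treatment. RT-PCR → FAM labelling → capillary electrophoresis. Fit vs DMSO, positive direction.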

Assay [2] deals with human Peroxisome Proliferator-activated Receptor delta (PPARd), PPARD (gene 5467) (UniProt Q03181). Put plainly: ATG_PPARd_TRANS: Attagene TRANS-FACTORIAL HepG2 Assay for human Peroxisome Proliferator-activated Receptor delta (PPARd) (AID 2283002). Put shortly:
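Read-out: reporter mRNA induction, quantified by fluorescent RT-PCR products resolved by capillary electrophoresis. Human HepG2 liver cells carried transiently transfected Gal4-UAS reporter constructs with chimeric NR-Gal4 fusions. Cells were dosed for 24 h; DMSO served as baseline.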

The target of assay [3] is Peroxisome proliferator-activated receptor gamma (Homo sapiens) (UniProt P37231). Put plainly: ATG_PPARg_TRANS: Attagene TRANS-FACTORIAL HepG2 Assay for human Peroxisome Proliferator-activated Receptor-gamma (PPARg) (AID 2283007). Summed up: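 Gain-of-signal endpoint relative to DMSO, derived from reporter mRNA levels quantified by RT-PCR and capillary electrophoresis. Cells were HepG2 transiently expressing a chimeric NR-Gal4 construct with GAL4-UAS reporters, exposed to chemicals for 24 h.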

The target in assay [4] is Nuclear receptor subfamily 1 group I member 2 (Homo sapiens) (UniProt O75469). Put plainly: ATG_PXR_TRANS: Attagene TRANS-FACTORIAL HepG2 Assay for human Pregnane X Receptor (PXR) (AID 2283008). Summed up: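 Trans-factorial format: exogenous NR-Gal4 fusion activity, not endogenous factor, in transfected human HepG2 liver cells. After 24 h dosing, RNA isolated, reverse-transcribed, amplified and resolved by capillary electrophoresis; induction scored versus DMSO.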

The target of assay [5] is human Retinoic Acid Receptor gamma (RARg), RARG (gene 5916) (UniProt P13631). The experiment in a line: ATG_RARg_TRANS: Attagene TRANS-FACTORIAL HepG2 Assay for human Retinoic Acid Receptor gamma (RARg) (AID 2283009). Summed up: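 TRANS format measured activity of exogenous NR-GAL4 fusion (RARg) in transfected HepG2 liver cells after 24 h dosing. Induced reporter RNA was detected by RT-PCR/capillary electrophoresis fluorescence, analysed in the positive direction against DMSO.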

Assay [6] has as its target human Retinoic Acid Receptor beta (RARb), RARB (gene 5915) (UniProt P10826). The experiment in a line: ATG_RARb_TRANS: Attagene TRANS-FACTORIAL HepG2 Assay for human Retinoic Acid Receptor beta (AID 2283004). Summed up: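 HepG2 cells were transiently transfected with GAL4-UAS reporter units that report activity of exogenous chimeric NR-Gal4 proteins, then exposed to compound for 24 h. Reporter mRNA was quantified by RT-PCR with capillary electrophoresis fluorescence, as gain of signal over DMSO.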

Assay [7] deals with Retinoic acid receptor alpha (Homo sapiens) (UniProt P10276). The experiment in a line: ATG_RARa_TRANS: Attagene TRANS-FACTORIAL HepG2 Assay for human Retinoic Acid Receptor alpha (RARa) (AID 2283005). Summed up: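 HepG2 transiently transfected with multiplex GAL4-UAS reporter units including a human RARa–GAL4 chimera; 24 h compound exposure. Reporter mRNA quantified by RT-PCR, 6-FAM labeling and capillary electrophoresis; gain of signal versus DMSO.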
Sequence of Retinoic acid receptor alpha (Homo sapiens) (P10276 whole entry, looked up, the tested form may be a part): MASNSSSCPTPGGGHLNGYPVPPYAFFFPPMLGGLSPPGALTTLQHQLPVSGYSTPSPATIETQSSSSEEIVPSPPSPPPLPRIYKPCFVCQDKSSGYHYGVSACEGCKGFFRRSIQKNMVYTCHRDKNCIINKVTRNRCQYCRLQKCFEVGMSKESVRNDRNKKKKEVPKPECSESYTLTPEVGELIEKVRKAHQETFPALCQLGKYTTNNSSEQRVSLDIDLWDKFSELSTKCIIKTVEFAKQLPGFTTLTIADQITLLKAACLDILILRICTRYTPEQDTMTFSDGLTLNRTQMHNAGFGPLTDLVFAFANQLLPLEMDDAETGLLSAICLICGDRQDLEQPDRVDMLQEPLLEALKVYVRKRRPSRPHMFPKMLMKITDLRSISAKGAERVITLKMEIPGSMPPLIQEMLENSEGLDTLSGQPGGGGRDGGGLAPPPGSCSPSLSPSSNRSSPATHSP

Sequence of Peroxisome proliferator-activated receptor gamma (Homo sapiens) (P37231 whole entry, looked up, the tested form may be a part): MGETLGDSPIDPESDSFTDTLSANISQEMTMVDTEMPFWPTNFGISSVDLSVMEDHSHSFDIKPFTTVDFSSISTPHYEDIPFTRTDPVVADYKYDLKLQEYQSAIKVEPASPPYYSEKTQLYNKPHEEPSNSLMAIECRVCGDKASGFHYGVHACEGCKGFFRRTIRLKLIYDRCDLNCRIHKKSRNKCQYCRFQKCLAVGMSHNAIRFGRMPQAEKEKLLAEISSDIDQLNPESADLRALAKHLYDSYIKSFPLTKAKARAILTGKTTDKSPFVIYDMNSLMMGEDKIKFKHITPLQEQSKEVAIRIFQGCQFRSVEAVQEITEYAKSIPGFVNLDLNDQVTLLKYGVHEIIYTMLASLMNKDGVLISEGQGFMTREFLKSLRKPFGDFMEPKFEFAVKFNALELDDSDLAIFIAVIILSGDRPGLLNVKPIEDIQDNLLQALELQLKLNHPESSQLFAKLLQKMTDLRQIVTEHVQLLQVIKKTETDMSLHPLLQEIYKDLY
Sequence of human Retinoic Acid Receptor gamma (RARg), RARG (gene 5916) (P13631 whole entry, looked up, the tested form may be a part): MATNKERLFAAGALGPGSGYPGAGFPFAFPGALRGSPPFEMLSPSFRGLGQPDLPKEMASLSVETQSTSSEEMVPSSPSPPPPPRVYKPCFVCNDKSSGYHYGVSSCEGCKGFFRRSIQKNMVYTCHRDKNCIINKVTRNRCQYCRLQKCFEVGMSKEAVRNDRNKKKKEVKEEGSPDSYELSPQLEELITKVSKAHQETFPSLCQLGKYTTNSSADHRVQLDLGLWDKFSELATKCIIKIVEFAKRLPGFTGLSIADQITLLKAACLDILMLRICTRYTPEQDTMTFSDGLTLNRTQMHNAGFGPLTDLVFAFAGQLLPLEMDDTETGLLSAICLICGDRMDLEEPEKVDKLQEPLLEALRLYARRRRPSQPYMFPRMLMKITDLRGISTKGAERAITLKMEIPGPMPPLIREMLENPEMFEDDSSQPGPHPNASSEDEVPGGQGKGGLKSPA
Sequence of human Retinoic Acid Receptor beta (RARb), RARB (gene 5915) (P10826 whole entry, looked up, the tested form may be a part): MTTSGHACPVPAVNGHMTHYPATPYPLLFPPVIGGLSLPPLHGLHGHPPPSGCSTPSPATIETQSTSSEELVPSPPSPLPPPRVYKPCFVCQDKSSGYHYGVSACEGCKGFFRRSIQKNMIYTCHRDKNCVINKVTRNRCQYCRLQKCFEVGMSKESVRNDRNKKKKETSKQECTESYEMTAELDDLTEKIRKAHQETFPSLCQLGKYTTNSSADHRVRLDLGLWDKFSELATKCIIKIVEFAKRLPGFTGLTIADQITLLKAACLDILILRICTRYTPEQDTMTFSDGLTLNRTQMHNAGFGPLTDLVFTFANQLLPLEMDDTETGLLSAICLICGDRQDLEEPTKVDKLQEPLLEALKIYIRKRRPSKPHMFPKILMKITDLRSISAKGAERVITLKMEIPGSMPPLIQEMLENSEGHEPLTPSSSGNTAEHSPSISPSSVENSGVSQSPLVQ
Sequence of Nuclear receptor subfamily 1 group I member 2 (Homo sapiens) (O75469 whole entry, looked up, the tested form may be a part): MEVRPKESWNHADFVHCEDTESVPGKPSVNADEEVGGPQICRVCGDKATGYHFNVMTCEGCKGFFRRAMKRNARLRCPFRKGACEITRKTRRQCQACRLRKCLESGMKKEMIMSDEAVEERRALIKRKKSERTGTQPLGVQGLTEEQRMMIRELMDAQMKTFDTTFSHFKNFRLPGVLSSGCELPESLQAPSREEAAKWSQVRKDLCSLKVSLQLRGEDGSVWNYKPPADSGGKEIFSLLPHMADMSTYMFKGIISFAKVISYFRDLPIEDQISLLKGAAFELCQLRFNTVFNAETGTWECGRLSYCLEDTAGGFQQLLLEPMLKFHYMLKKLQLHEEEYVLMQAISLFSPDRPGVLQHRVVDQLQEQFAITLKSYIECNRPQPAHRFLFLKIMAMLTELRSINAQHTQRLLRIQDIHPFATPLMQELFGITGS
Sequence of human Peroxisome Proliferator-activated Receptor alpha (PPARa), PPARA (gene 5465) (Q07869 whole entry, looked up): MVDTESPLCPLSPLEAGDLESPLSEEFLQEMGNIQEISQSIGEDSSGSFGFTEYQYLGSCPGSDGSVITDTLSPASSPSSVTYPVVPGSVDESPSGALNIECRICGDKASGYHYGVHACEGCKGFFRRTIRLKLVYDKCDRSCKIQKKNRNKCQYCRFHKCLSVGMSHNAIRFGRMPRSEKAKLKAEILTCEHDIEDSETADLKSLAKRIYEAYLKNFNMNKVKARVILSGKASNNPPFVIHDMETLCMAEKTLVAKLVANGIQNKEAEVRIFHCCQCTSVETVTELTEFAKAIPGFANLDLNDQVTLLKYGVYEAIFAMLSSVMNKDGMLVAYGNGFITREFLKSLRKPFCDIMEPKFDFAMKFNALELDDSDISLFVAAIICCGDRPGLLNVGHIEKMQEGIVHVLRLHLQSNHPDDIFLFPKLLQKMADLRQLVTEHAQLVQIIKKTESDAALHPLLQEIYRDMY
Sequence of human Peroxisome Proliferator-activated Receptor delta (PPARd), PPARD (gene 5467) (Q03181 whole entry, looked up, the tested form may be a part): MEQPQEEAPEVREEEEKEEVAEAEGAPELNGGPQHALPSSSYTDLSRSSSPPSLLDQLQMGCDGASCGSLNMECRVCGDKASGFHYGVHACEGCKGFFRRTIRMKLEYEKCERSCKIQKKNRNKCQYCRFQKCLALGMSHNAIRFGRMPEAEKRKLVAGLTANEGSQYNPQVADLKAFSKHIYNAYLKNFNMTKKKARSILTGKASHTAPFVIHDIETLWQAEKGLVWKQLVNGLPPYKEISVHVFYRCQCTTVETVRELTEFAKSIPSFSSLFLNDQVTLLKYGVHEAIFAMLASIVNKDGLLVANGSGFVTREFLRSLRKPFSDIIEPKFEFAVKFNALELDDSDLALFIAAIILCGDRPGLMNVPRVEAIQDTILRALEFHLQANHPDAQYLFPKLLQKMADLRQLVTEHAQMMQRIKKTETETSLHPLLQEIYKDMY

As a reminder, the AC50 is the midpoint of the concentration-response curve, whichever way the signal moves. As to `C=C(C)C(=O)OCC(O)COc1ccc(C(C)(C)c2ccc(OCC(O)COC(=O)C(=C)C)cc2)cc1` (centres undefined), the molecule was classed as inactive in assay [1], in assay [2] and in assay [5]. For the same molecule, the AC50 is 7.32 µM (active) in assay [3] and 6.93 µM (active) in assay [4].

Regarding `C=CC(=O)O[C@H]1C[C@@H]2CC[C@@]1(C)C2(C)C`, the molecule was called inactive in assay [1], in assay [2] and in assay [3]. Further, in assay [4], the AC50 was 26.6 µM (active).

Consider `CCCCCCCOC(=O)c1ccc(O)cc1`, for which the molecule was called inactive in assay [1], in assay [6], in assay [7], in assay [3] and in assay [5].

Regarding `O=S(=O)(O)c1ccc(N=Nc2c(O)ccc3ccccc23)cc1`, the molecule was classed as inactive in assay [1], in assay [6], in assay [7], in assay [3] and in assay [5].

As for `C=CCCCCCCCCO`, the molecule was classed as inactive in assay [1], in assay [2], in assay [3] and in assay [4].

`CCC(C)C(=O)OCCc1ccccc1` (centres undefined): the outcome in assay [1], in assay [2] and in assay [4] was inactive.

`C=CCOC(=O)c1ccc(C(=O)OCC=C)c(C(=O)OCC=C)c1`: the results for the AC50 in assay [1] and in assay [3] were 8.92 µM (active) and 27.7 µM (active), respectively. The molecule was called inactive in assay [2] and in assay [4].

On to `CN(C)c1ccc2nc3ccc(=[N+](C)C)cc-3sc2c1`, for which the molecule was called inactive in assay [1], in assay [6], in assay [7] and in assay [5]. In assay [3], the AC50 was 12.1 µM (active).

On to `CC(C)=CCl`, for which the result in assay [1], in assay [2] and in assay [5] was inactive.

As for `CCCCCCCCCCCCCCCCCCOS(=O)(=O)O`, the AC50 is 27.4 µM (active) in assay [1], 112 µM (active) in assay [2] and 8.35 µM (active) in assay [3]. For the same molecule, in assay [4], the result was inactive.

Take `O=C(Nc1ccccc1)c1cc(Cl)ccc1O`: the call in assay [1], in assay [6], in assay [7], in assay [4] and in assay [5] was inactive. The AC50 in assay [3] was 13 µM (active).

On to `Oc1ccc(-c2ccccc2)c(Cl)c1`, for which the AC50 in assay [1] is 41.1 µM (active); in assay [3], 39.9 µM (active). Moreover, the result in assay [2], in assay [4] and in assay [5] was inactive.

Regarding `CC(C)=CCCC(C)=CC#N`, the result in assay [1], in assay [6], in assay [3] and in assay [4] was inactive.

Consider `Cc1cc(C)c(C=O)c(C)c1`, for which the result in assay [1], in assay [2], in assay [3] and in assay [5] was inactive.

Regarding `CCc1cccc(C)c1N`, the molecule was called inactive in assay [1], in assay [6], in assay [7], in assay [3], in assay [4] and in assay [5].

For the molecule `O=C(O)CC(C(=O)O)S(=O)(=O)O` (centres undefined), the molecule was classed as inactive in assay [1], in assay [2] and in assay [4].

Consider `CCCCCCCCCCCCCC(=O)OC(C)C`, for which the molecule was called inactive in assay [1], in assay [6], in assay [7], in assay [3], in assay [4] and in assay [5].

`C=C[Si](OCCOC)(OCCOC)OCCOC`: the molecule was called inactive in assay [1], in assay [6] and in assay [4].

Take `NC(=O)Nc1ccccc1`: the molecule was classed as inactive in assay [1] and in assay [6].

For the molecule `CC(=O)C(C)C`, the result in assay [1], in assay [6], in assay [7], in assay [3], in assay [4] and in assay [5] was inactive.

As for `CCCCCCCCCCCCc1ccc(O)cc1`, the outcome in assay [1], in assay [2], in assay [3] and in assay [5] was inactive. In addition, the AC50 in assay [4] is 3 µM (active).

`CN(C)Cc1cc(CN(C)C)c(O)c(CN(C)C)c1`: the molecule was called inactive in assay [1], in assay [6], in assay [3] and in assay [4].

`CCC(C)c1ccccc1` (centres undefined): the outcome in assay [1], in assay [2], in assay [3] and in assay [5] was inactive.

For the molecule `CCOC(=O)OC(=O)OCC`, the result in assay [1], in assay [2], in assay [4] and in assay [5] was inactive.

Consider `Nc1ccc(C(=O)OCCCOC(=O)c2ccc(N)cc2)cc1`, for which the call in assay [1] was inactive. The figures for the AC50 in assay [3] and in assay [4] were 33.4 µM (active) and 19.6 µM (active), respectively.

As to `O=C1c2ccccc2C(=O)c2cc(S(=O)(=O)O)ccc21`, the molecule was classed as inactive in assay [1] and in assay [3].

As to `CCCCOCCOC(=O)COc1ccc(Cl)cc1Cl`, the molecule was classed as inactive in assay [1] and in assay [3].

With `CC(=O)OC/C=C(/C)CCC=C(C)C`, the molecule was called inactive in assay [1], in assay [7], in assay [3] and in assay [4].

`CC(C)CCOCc1ccccc1`: the molecule was called inactive in assay [1], in assay [3] and in assay [4].

Consider `CCCCCCCC(=O)OCC(COC(=O)CCCCCCC)OC(=O)CCCCCCC`, for which the result in assay [1] and in assay [3] was inactive.

In the case of `Nc1ccnc(=O)[nH]1`, the molecule was classed as inactive in assay [1] and in assay [3].

On to `COC(=O)CC(C)CCC=C(C)C` (centres undefined), for which the result in assay [1], in assay [3] and in assay [4] was inactive.

Turning to `CCCCC(C=O)CC` (centres undefined), the molecule was called inactive in assay [1] and in assay [3].

Take `CC12CCC(CC1)C(C)(C)O2`: the result in assay [2] and in assay [6] was inactive.

Take `C=CC(=O)OCCCCCCCCCC`: the result in assay [1] and in assay [4] was inactive. In addition, the AC50 in assay [3] is 3.15 µM (active).

For `CC(=O)c1ccc(S(=O)(=O)NC(=O)NC2CCCCC2)cc1`, the molecule was called inactive in assay [1], in assay [7], in assay [3], in assay [4] and in assay [5].

Consider `C=CC(C)(O)CC/C=C(\C)CC` (centres undefined), for which the molecule was classed as inactive in assay [2], in assay [6], in assay [7], in assay [3] and in assay [5]. The AC50 in assay [4] is 6.12 µM (active).

As for `CCCCCCCC(=O)OCC`, the molecule was called inactive in assay [1], in assay [3], in assay [4] and in assay [5].

On to `N#CC1(N)CCCCC1`, for which the molecule was classed as inactive in assay [1], in assay [3] and in assay [5].

In the case of `Cc1c(C(=O)c2c[nH]n(C)c2=O)ccc(S(C)(=O)=O)c1C1=NOCC1`, the molecule was classed as inactive in assay [1], in assay [7] and in assay [4].

For `COC(Cc1ccccc1)OC`, the molecule was called inactive in assay [1] and in assay [3].

For the molecule `C=C(C)OC(C)=O`, the result in assay [1], in assay [4] and in assay [5] was inactive.

For the molecule `CCCCOCCOCCOC(C)=O`, the outcome in assay [2] was inactive.

For the molecule `COC(=O)[C@H](Cc1ccccc1)NC(=O)[C@@H](N)CC(=O)O` (H-Asp-Phe-OMe), the molecule was classed as inactive in assay [2], in assay [6], in assay [7], in assay [3] and in assay [5].
